# OTUD3 inh – human OTUD3 deubiquitinase inhibition; Q5T2D3; purified OTUD3, Ub-rhodamine fluorescence, 2 h; inhibition, % at 25 µM; 47,000 tested, 0.7% active; AID 1645858
# USP28 inh – inhibitors of human USP28 deubiquitinase; purified USP28, Ub-rhodamine cleavage fluorescence, 30 min; inhibition, % at 25 µM; Q96RU2; 47,000 tested, 3% active; AID 1645857
# An asterisk follows results filed as active; . = no result given. This is a sample that favours compounds with a hit; in the whole collection about 3.4% have one here. Cut-off read from the data, not from the text of the source: active = inhibition above about 30%; inactive = the rest.
SMILES,OTUD3 inh,USP28 inh
CC(C)Oc1ccc(C(=O)CN2C(=O)COc3ccccc3C2=O)cc1Cl,14,27
Cc1cc(C)c(NC(=O)Cn2c(=O)n(Cc3ccccc3)c(=O)c3nn(C)cc32)c(C)c1,44*,64*
CCCCCCCCCc1cc(OC(=O)c2c(CCCCCCCCC)cc(O)cc2O[C@@H]2O[C@H](CO)[C@@H](O)[C@H](O)[C@H]2O)cc(O)c1C(=O)O,101*,101*
COc1cccc(Cn2c(C)c(CNCCc3ccc(Cl)cc3)c(C(=O)O)c2C)c1,10,20
Cc1cc(C)c2c(N3CCOCC3)nc(C(=O)NCc3ccccc3)nc2n1,-9,-8
Cc1cc(C(=O)Nc2ccc3nc(N4CCN(c5ncccn5)CC4)cc(C)c3c2)ccc1[N+](=O)[O-],-3,1
COc1ccc(-c2nc(-c3nnn(Cc4ccccc4)c3C)no2)cc1OC,0,23
O=C(COc1ncnc2scc(-c3ccccc3)c12)Nc1cc(C(F)(F)F)ccc1Cl,-7,-20
CC(=O)[C@H]1c2c(c(O)c3c(O)cccc3c2-c2c3c(c(O)c4c(O)cccc24)C(=O)C[C@](C)(O)[C@H]3C(C)=O)C(=O)C[C@]1(C)O,30,30
O=C(NCCc1c[nH]c2ccccc12)c1cc2sccc2n1Cc1ccccc1,-1,0
COc1cccc(C(=O)Nc2cc(N3CCCS3(=O)=O)ccc2OC)c1,-6,-4
CNC(=O)c1cnn2c(C3CCCCN3C(=O)CC(C)(C)C)ccnc12 (stereo unspecified),18,4
COc1ccccc1-c1nc(-c2nnn(Cc3ccc(C)cc3)c2C)no1,0,72*
CC1=C(O)C(=O)C(C2=C(O)C(=O)C(C)=C(O)C2=O)=C(O)C1=O,23,-4
COc1ccccc1CNC(=O)c1cc(C2CC2)nc2c1cnn2C(C)C,-8,-11
COc1cccc(NC(=O)Nc2ccc(CCc3nc4ccccc4[nH]3)cc2)c1,-4,66*
COc1ccccc1CNC(=O)C1c2ccccc2C(=O)N1Cc1ccc(C)cc1 (stereo unspecified),52*,9
CCOc1ccc(CN2C(=O)c3ccccc3C2C(=O)NCc2ccccc2OC)cc1 (stereo unspecified),14,15
COc1ccc(NC(=O)c2cc(-c3ccncc3)n(-c3ccc(F)cc3)n2)cc1OC,-2,3
O=C(c1ccc(Br)o1)N(Cc1ccccc1Cl)c1ccccn1,17,31*
COc1ccc(NC(=O)Nc2ccc(CCc3nc4ccccc4[nH]3)cc2)c(OC)c1,16,28
Cc1ccc(CN2CCC(c3nc(-c4ccncc4)n[nH]3)CC2)o1,11,.
O=S(=O)(c1ccc(-c2ccc(Cl)cc2Cl)cc1)C1CCNCC1,9,44*
Cc1ccc(NC(=O)Nc2cccn3nc(C)nc23)cc1,1,47*
CNc1nc2c(c(=O)n1C)CN(C(=O)Nc1ccc(C(C)(C)C)cc1)CC2,-13,0
SMILES,OTUD3 inh,USP28 inh
O=[N+]([O-])c1cccnc1Sc1ncccn1,0,-11
COc1ccc(CCNC(=O)CCn2c(=O)c3ccccc3n(Cc3ccc(C)cc3)c2=O)cc1OC,17,14
O=C(C1CCCC1)N1CCC(c2nccnc2-c2ncc[nH]2)CC1,8,0
O=C(Nc1ccc2c(c1)CCN2S(=O)(=O)c1ccccc1)Nc1ccc(F)cc1F,7,43*
Cc1ccc(C2=Nc3ccccc3N(CC(=O)Nc3cccc(C)c3C)C(=O)C2)cc1C,31*,32*
COc1ccccc1-n1c(C)cc(/C=C2/C(=N)N3C(c4ccccc4)=CSC3=NC2=O)c1C,-56,-106
COCCn1c(C)cc(C(=O)CSc2ccc(Cl)cc2)c1C,8,30*
Cc1ccc2c(c1)N(C(=O)Cn1cc(S(=O)(=O)N3CCOCC3)ccc1=O)CCO2,9,6
COc1ccc(-c2nc(-c3nnn(Cc4cccc(F)c4)c3C)no2)c(OC)c1,3,42*
CCOc1ccc2c(c1)c(=O)c(C(=O)c1ccc(F)cc1)cn2CC(=O)Nc1ccc(F)cc1,5,.
CN(C(=O)c1cccs1)c1nc2c(s1)CCc1occc1-2,0,-21
CC(=O)Nc1onc(C)c1-c1ccc(C)c(S(=O)(=O)NC2CCCCC2)c1,14,10
O=C(C1CCC1)N1C[C@@H]2CCN(c3cccnc3)C[C@@H]2C1,-12,-25
CC(C)CCn1cnc2c1c(=O)n(CC(=O)NC1CC1)c(=O)n2Cc1ccccc1,5,-2
Cc1ccc(CNS(=O)(=O)c2cc3[nH]c4c(c3cc2C)C(=O)CCC4)cc1,-12,44*
CCOc1ccccc1C(=O)Nc1cc(N2CCCS2(=O)=O)ccc1C,15,32*
CCN(CC)c1ncc2c(n1)CCC(C(=O)NC(C)c1ccccn1)C2 (stereo unspecified),-2,-13
O=C(NCc1ccccc1)C1CCN(c2cncnc2N2CCOCC2)CC1,13,12
O=C(/C=C/c1ccco1)Nc1nc2n(n1)C(c1ccccc1)CC(=O)N2 (stereo unspecified),-7,-31
COc1cccc(CNc2cc(C(C)C)nc3nc(-c4cccnc4)nn23)c1,8,14
O=c1ccc(-c2noc(-c3cccc4[nH]ccc34)n2)c[nH]1,-24,-53
CCc1noc(-c2c(C)cc(C)n2CC(=O)Nc2ccccc2CC)n1,5,8
Cc1nc2ccccc2c(=O)n1Cc1ccc(-c2ccccc2)cc1,1,-11
O=C(NCc1cccnc1)C1CCCN(c2nnc3ccc(Cl)cn23)C1 (stereo unspecified),16,11
O=C(C(c1ccccc1)c1ccccc1)N1CCCC(c2nnc3ccccn23)C1 (stereo unspecified),0,-4
SMILES,OTUD3 inh,USP28 inh
CCCCNC(=O)CSc1nnc(-c2cc3ccccc3n2C)o1,31*,23
COc1ccc2[nH]c3c(N4CCN(c5ccccc5F)CC4)ncnc3c2c1,16,7
NC(=O)c1ccc(Oc2ccc(Cl)cc2)nc1,13,37*
CC(C)n1ncc2c(C(=O)NCCc3ccc(Cl)cc3)cc(C3CC3)nc21,-6,38*
Cc1cc(C)cc(N(CCC(=O)Nc2ccc(N3CCOCC3)cc2)S(=O)(=O)c2ccc(Cl)cc2)c1,35*,13
O=C(c1cccnn1)N1CCCC1c1ncc(Cc2ccccc2Cl)o1 (stereo unspecified),-9,-14
O=C(c1ccc(O)cc1)N1C[C@@H]2CCN(c3cccnc3)C[C@@H]2C1,-27,-37
O=C1NC(=O)/C(=C/c2ccc(OC(=O)c3ccc(Cl)cc3Cl)cc2)N1,21,31*
